# Source: article PMC11006913
# Numbering of substitutions follows the chain as printed.
# How the values were obtained:
# Assay in all cases: PBM; 200 nM protein, PBS
# Conditions in all cases: dsDNA, one strand shown
# NKX2-5 [1] = target: NKX2-5 (Homo sapiens, UniProt P52952 125-210, R139K)
# HOXB9 [2] = target: HOXB9 (Homo sapiens, UniProt P17482 171-250, T197M)
# HOXB9 [3] = target: HOXB9 (Homo sapiens, UniProt P17482 171-250)
# HOXB9 [4] = target: HOXB9 (Homo sapiens, UniProt P17482 171-250, R186Q)
# NKX2-5 [5] = target: NKX2-5 (Homo sapiens, UniProt P52952 125-210)
# NKX2-4 [6] = target: T1, NKX2-4 (Homo sapiens, UniProt Q9H2Z4 175-261, P217L)
# T1 sequence: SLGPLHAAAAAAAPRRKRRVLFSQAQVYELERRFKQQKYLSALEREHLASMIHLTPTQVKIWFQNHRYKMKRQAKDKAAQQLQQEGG
# NKX2-4 [7] = target: T2, NKX2-4 (Homo sapiens, UniProt Q9H2Z4 175-261, T231S)
# T2 sequence: T1 sequence with L43P, T57S
# NKX2-6 [8] = target: T3, NKX2-6 (Homo sapiens, UniProt A6NCS4 118-204, R150C)
# T3 sequence: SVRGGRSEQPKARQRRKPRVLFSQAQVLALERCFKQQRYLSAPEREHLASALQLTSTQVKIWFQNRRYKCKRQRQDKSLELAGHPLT
# NKX2-6 [9] = target: T4, NKX2-6 (Homo sapiens, UniProt A6NCS4 118-204)
# T4 sequence: T3 sequence with C33R
# NKX2-6 [10] = target: T5, NKX2-6 (Homo sapiens, UniProt A6NCS4 118-204, F151L)
# T5 sequence: T3 sequence with C33R, F34L
# NKX3-2 [11] = target: NKX3-2 (Homo sapiens, UniProt P78367 192-278, P234S)
# NKX3-2 [12] = target: NKX3-2 (Homo sapiens, UniProt P78367 192-278)
# PRRX1 [13] = target: PRRX1 (Homo sapiens, UniProt P54821 80-166, F113S)
# PRRX1 [14] = target: PRRX1 (Homo sapiens, UniProt P54821 80-166)
# NKX2-4 [15] = target: T6, NKX2-4 (Homo sapiens, UniProt Q9H2Z4 175-261)
# T6 sequence: T1 sequence with L43P
# NKX2-4 [16] = target: T7, NKX2-4 (Homo sapiens, UniProt Q9H2Z4 175-261, R246Q)
# T7 sequence: T1 sequence with L43P, R72Q
# NKX2-5 (Homo sapiens, UniProt P52952 125-210), sequence (P52952 125-210): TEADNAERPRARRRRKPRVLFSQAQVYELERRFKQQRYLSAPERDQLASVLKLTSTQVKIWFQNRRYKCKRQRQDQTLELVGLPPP
# NKX2-5 (Homo sapiens, UniProt P52952 125-210, R139K), sequence (P52952 125-210 R139K): as the sequence (P52952 125-210) above, with R15K counted along it
# HOXB9 (Homo sapiens, UniProt P17482 171-250, R186Q), sequence (P17482 171-250 R186Q): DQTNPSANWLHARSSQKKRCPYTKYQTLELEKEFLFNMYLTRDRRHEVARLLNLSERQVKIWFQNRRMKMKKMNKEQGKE
# NKX3-2 (Homo sapiens, UniProt P78367 192-278, P234S), sequence (P78367 192-278 P234S): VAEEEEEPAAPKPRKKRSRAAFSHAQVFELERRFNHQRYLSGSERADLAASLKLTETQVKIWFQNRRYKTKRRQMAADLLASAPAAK
# NKX3-2 (Homo sapiens, UniProt P78367 192-278), sequence (P78367 192-278): as the sequence (P78367 192-278 P234S) above, with S43P counted along it
# HOXB9 (Homo sapiens, UniProt P17482 171-250, T197M), sequence (P17482 171-250 T197M): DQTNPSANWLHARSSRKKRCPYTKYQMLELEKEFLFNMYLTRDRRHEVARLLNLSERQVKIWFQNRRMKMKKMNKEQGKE
# HOXB9 (Homo sapiens, UniProt P17482 171-250), sequence (P17482 171-250): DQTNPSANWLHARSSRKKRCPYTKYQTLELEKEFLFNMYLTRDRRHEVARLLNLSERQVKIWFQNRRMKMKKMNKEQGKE
# PRRX1 (Homo sapiens, UniProt P54821 80-166), sequence (P54821 80-166): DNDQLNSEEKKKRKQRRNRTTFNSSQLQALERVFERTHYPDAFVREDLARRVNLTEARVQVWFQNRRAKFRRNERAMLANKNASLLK
# PRRX1 (Homo sapiens, UniProt P54821 80-166, F113S), sequence (P54821 80-166 F113S): as the sequence (P54821 80-166) above, with F34S counted along it
sequence,measurement,setting,value
CATGCGCC,binding signal,NKX2-5 [1],"8.86 upbm affinity estimate (log intensity, higher = more binding, comparable within an allelic series)"
same,binding signal,HOXB9 [2],"8.7 upbm affinity estimate (log intensity, higher = more binding, comparable within an allelic series)"
same,binding signal,HOXB9 [3],"8.56 upbm affinity estimate (log intensity, higher = more binding, comparable within an allelic series)"
same,binding signal,HOXB9 [4],"8.56 upbm affinity estimate (log intensity, higher = more binding, comparable within an allelic series)"
same,binding signal,NKX2-5 [5],"8.85 upbm affinity estimate (log intensity, higher = more binding, comparable within an allelic series)"
AAGTGGTC,binding signal,NKX2-5 [1],"12.6 upbm affinity estimate (log intensity, higher = more binding, comparable within an allelic series)"
same,binding signal,NKX2-4 [6],"12.4 upbm affinity estimate (log intensity, higher = more binding, comparable within an allelic series)"
same,binding signal,NKX2-4 [7],"12.8 upbm affinity estimate (log intensity, higher = more binding, comparable within an allelic series)"
same,binding signal,NKX2-6 [8],"11.8 upbm affinity estimate (log intensity, higher = more binding, comparable within an allelic series)"
same,binding signal,NKX2-6 [9],"13.4 upbm affinity estimate (log intensity, higher = more binding, comparable within an allelic series)"
same,binding signal,NKX2-6 [10],"10.5 upbm affinity estimate (log intensity, higher = more binding, comparable within an allelic series)"
same,binding signal,NKX3-2 [11],"12.9 upbm affinity estimate (log intensity, higher = more binding, comparable within an allelic series)"
same,binding signal,NKX2-5 [5],"12.6 upbm affinity estimate (log intensity, higher = more binding, comparable within an allelic series)"
same,binding signal,NKX3-2 [12],"12.9 upbm affinity estimate (log intensity, higher = more binding, comparable within an allelic series)"
CGTGCACG,binding signal,NKX2-5 [1],"8.84 upbm affinity estimate (log intensity, higher = more binding, comparable within an allelic series)"
same,binding signal,HOXB9 [2],"8.83 upbm affinity estimate (log intensity, higher = more binding, comparable within an allelic series)"
same,binding signal,PRRX1 [13],"9.62 upbm affinity estimate (log intensity, higher = more binding, comparable within an allelic series)"
same,binding signal,HOXB9 [3],"8.75 upbm affinity estimate (log intensity, higher = more binding, comparable within an allelic series)"
same,binding signal,HOXB9 [4],"8.57 upbm affinity estimate (log intensity, higher = more binding, comparable within an allelic series)"
same,binding signal,PRRX1 [14],"9.56 upbm affinity estimate (log intensity, higher = more binding, comparable within an allelic series)"
same,binding signal,NKX2-5 [5],"8.84 upbm affinity estimate (log intensity, higher = more binding, comparable within an allelic series)"
CCACTCGA,binding signal,NKX2-5 [1],"12.5 upbm affinity estimate (log intensity, higher = more binding, comparable within an allelic series)"
same,binding signal,NKX2-4 [6],"12.6 upbm affinity estimate (log intensity, higher = more binding, comparable within an allelic series)"
same,binding signal,NKX2-4 [7],"13.1 upbm affinity estimate (log intensity, higher = more binding, comparable within an allelic series)"
same,binding signal,NKX2-4 [15],"12.4 upbm affinity estimate (log intensity, higher = more binding, comparable within an allelic series)"
same,binding signal,NKX2-6 [8],"11.6 upbm affinity estimate (log intensity, higher = more binding, comparable within an allelic series)"
same,binding signal,NKX2-4 [16],"13.1 upbm affinity estimate (log intensity, higher = more binding, comparable within an allelic series)"
same,binding signal,NKX2-5 [5],"12.2 upbm affinity estimate (log intensity, higher = more binding, comparable within an allelic series)"
ACTTGAGA,binding signal,NKX2-5 [1],"12.3 upbm affinity estimate (log intensity, higher = more binding, comparable within an allelic series)"
same,binding signal,NKX2-4 [6],"12.6 upbm affinity estimate (log intensity, higher = more binding, comparable within an allelic series)"
same,binding signal,NKX2-4 [7],"12.9 upbm affinity estimate (log intensity, higher = more binding, comparable within an allelic series)"
same,binding signal,NKX2-4 [15],"12.4 upbm affinity estimate (log intensity, higher = more binding, comparable within an allelic series)"
same,binding signal,NKX2-4 [16],"13.1 upbm affinity estimate (log intensity, higher = more binding, comparable within an allelic series)"
same,binding signal,NKX2-6 [10],"10.7 upbm affinity estimate (log intensity, higher = more binding, comparable within an allelic series)"
same,binding signal,NKX2-5 [5],"12.2 upbm affinity estimate (log intensity, higher = more binding, comparable within an allelic series)"
ACACTTGA,binding signal,NKX2-5 [1],"13 upbm affinity estimate (log intensity, higher = more binding, comparable within an allelic series)"
same,binding signal,NKX2-4 [6],"12.7 upbm affinity estimate (log intensity, higher = more binding, comparable within an allelic series)"
same,binding signal,NKX2-4 [7],"13.2 upbm affinity estimate (log intensity, higher = more binding, comparable within an allelic series)"
same,binding signal,NKX2-4 [15],"12.6 upbm affinity estimate (log intensity, higher = more binding, comparable within an allelic series)"
same,binding signal,NKX2-6 [8],"12 upbm affinity estimate (log intensity, higher = more binding, comparable within an allelic series)"
same,binding signal,NKX2-6 [9],"13.9 upbm affinity estimate (log intensity, higher = more binding, comparable within an allelic series)"
same,binding signal,NKX2-4 [16],"13.4 upbm affinity estimate (log intensity, higher = more binding, comparable within an allelic series)"
same,binding signal,NKX2-6 [10],"11.4 upbm affinity estimate (log intensity, higher = more binding, comparable within an allelic series)"
same,binding signal,NKX2-5 [5],"12.9 upbm affinity estimate (log intensity, higher = more binding, comparable within an allelic series)"
CGTGCGGC,binding signal,NKX2-5 [1],"8.72 upbm affinity estimate (log intensity, higher = more binding, comparable within an allelic series)"
same,binding signal,NKX2-4 [6],"9.48 upbm affinity estimate (log intensity, higher = more binding, comparable within an allelic series)"
same,binding signal,NKX2-4 [7],"9.35 upbm affinity estimate (log intensity, higher = more binding, comparable within an allelic series)"
same,binding signal,NKX2-4 [15],"9.44 upbm affinity estimate (log intensity, higher = more binding, comparable within an allelic series)"
same,binding signal,NKX2-4 [16],"9.47 upbm affinity estimate (log intensity, higher = more binding, comparable within an allelic series)"
same,binding signal,NKX2-5 [5],"8.8 upbm affinity estimate (log intensity, higher = more binding, comparable within an allelic series)"
GTCAAGTA,binding signal,NKX2-5 [1],"12.3 upbm affinity estimate (log intensity, higher = more binding, comparable within an allelic series)"
same,binding signal,NKX2-4 [6],"12.5 upbm affinity estimate (log intensity, higher = more binding, comparable within an allelic series)"
same,binding signal,NKX2-4 [7],"12.8 upbm affinity estimate (log intensity, higher = more binding, comparable within an allelic series)"
same,binding signal,NKX2-4 [15],"12.3 upbm affinity estimate (log intensity, higher = more binding, comparable within an allelic series)"
same,binding signal,NKX2-6 [9],"13.4 upbm affinity estimate (log intensity, higher = more binding, comparable within an allelic series)"
same,binding signal,NKX2-4 [16],"13 upbm affinity estimate (log intensity, higher = more binding, comparable within an allelic series)"
same,binding signal,NKX2-6 [10],"10.5 upbm affinity estimate (log intensity, higher = more binding, comparable within an allelic series)"
same,binding signal,NKX2-5 [5],"12.2 upbm affinity estimate (log intensity, higher = more binding, comparable within an allelic series)"
CAAGTACC,binding signal,NKX2-5 [1],"12.5 upbm affinity estimate (log intensity, higher = more binding, comparable within an allelic series)"
same,binding signal,NKX2-4 [6],"12.4 upbm affinity estimate (log intensity, higher = more binding, comparable within an allelic series)"
same,binding signal,NKX2-4 [7],"12.8 upbm affinity estimate (log intensity, higher = more binding, comparable within an allelic series)"
same,binding signal,NKX2-4 [15],"12.4 upbm affinity estimate (log intensity, higher = more binding, comparable within an allelic series)"
same,binding signal,NKX2-6 [8],"11.6 upbm affinity estimate (log intensity, higher = more binding, comparable within an allelic series)"
same,binding signal,NKX2-4 [16],"12.9 upbm affinity estimate (log intensity, higher = more binding, comparable within an allelic series)"
same,binding signal,NKX3-2 [11],"12.5 upbm affinity estimate (log intensity, higher = more binding, comparable within an allelic series)"
same,binding signal,NKX2-5 [5],"12.3 upbm affinity estimate (log intensity, higher = more binding, comparable within an allelic series)"
same,binding signal,NKX3-2 [12],"12.6 upbm affinity estimate (log intensity, higher = more binding, comparable within an allelic series)"
